Screens deposited in PubChem BioAssay by several laboratories.
COUP-TFII inh – blocks human COUP-TFII nuclear receptor; actives 0.7% (n = 370,000); AID 686940; P24468; inhibition, % at 8.6 µM; HEK293T NGFI-A luciferase reporter, luminescence;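 active = inhibition above a per-plate cutoff, mean inhibition of test wells between control levels plus 3 SD, cut at about 38% in these data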;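 also: cells cotransfected with COUP-TFII expression vector driving the NGFI-A reporter; 0% = median of COUP-TF2 test wells and 100% = reporter-only cells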
Target sequence (P24468 whole entry, looked up): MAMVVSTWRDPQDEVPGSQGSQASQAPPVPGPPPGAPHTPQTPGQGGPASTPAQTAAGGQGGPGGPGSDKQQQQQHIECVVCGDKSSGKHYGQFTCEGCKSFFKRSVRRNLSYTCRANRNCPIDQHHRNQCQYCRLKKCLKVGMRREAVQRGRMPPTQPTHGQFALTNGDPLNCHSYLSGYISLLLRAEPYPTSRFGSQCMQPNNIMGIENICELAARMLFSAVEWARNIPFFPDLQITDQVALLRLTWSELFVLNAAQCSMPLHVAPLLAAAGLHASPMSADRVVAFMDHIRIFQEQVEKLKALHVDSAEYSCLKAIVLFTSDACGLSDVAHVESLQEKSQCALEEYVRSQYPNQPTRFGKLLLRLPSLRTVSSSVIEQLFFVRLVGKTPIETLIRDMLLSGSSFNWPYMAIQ
Gli-Sufu block – Gli-Sufu pathway antagonism; actives 0.74% (n = 340,000); Sufu-KO-LIGHT fibroblasts, Gli luciferase reporter luminescence; AID 588413; inhibition, % at 5 µM;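 active = inhibition above about 55%, limit read from the data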;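 also: 0% = DMSO-treated cells and 100% = wells with medium but no cells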
aDG glyco up – alpha-DG glycosylation activation; Pro5-aDG cells, alpha-DG glycosylation AlphaScreen (IIH6); 0% Pro5, 100% B10-LARGE cell signal; activation, % at 10 µM; actives 0.22% (n = 360,000); AID 624168;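 active = activation of at least 8% versus controls, or a plate z-score of at least 8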;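 also: Pro5 are CHO cells carrying HIG-tagged alpha-DG that lacks glycosylation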
HIV Env fusion – HIV envelope-mediated fusion inhibition | HeLa-JRFL Env/CEM21 cell fusion, luciferase | inhibition, % at 12.3 µM | actives 1.1% (n = 360,000) | AID 651610;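 active = mean replicate inhibition score of at least 50 and every replicate individually at or above 50; inconclusive = only one of the two criteria met; inactive = mean below 50 and not all replicates reaching 50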;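 also: 0% = plate neutral controls and 100% = maraviroc near 300 nM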
GalR3 antagonist – antagonists of human GalR3 | O60755 | HEK293 GalR3-CNG cAMP membrane potential fluorescence; galR3 body fused to GalR1 C-terminus | inhibition, % at 3 µM | actives 0.44% (n = 360,000);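 active = inhibition above the screen-wide average plus 3 SD, cut at about 13% in these data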;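 also: forskolin and galanin both at EC90 stimulate the cells; cAMP rise reported by CNG channel membrane potential dye signal; 0% = forskolin plus galanin with DMSO and 100% = forskolin alone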
Target sequence (O60755 1-299 limits assumed): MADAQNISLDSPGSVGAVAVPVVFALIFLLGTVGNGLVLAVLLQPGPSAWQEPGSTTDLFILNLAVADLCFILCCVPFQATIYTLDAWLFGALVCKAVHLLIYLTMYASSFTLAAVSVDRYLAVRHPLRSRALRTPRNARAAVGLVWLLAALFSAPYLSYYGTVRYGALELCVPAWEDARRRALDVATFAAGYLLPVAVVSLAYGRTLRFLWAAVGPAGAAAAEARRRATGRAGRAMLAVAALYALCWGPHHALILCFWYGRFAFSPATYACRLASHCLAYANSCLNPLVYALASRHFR
GalR3 antag conf – confirmation of human galanin receptor 3 antagonists; shares compounds with GalR3 antagonist; inhibition, % at 3 µM; AID 652245; actives 59% (n = 1,600); HEK293 GalR3 CNG cAMP biosensor, membrane potential fluorescence; galR3 fused to GalR1 carboxy tail; challenged with forskolin and galanin at EC90;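 active = inhibition above the primary screen's cutoff, the mean inhibition of all screened compounds plus 3 SD, cut at about 13% in these data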;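 also: 0% = forskolin plus galanin and 100% = forskolin alone with DMSO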
CNG parental – parental cell agonism counter-screen for GalR3 antagonists | shares compounds with GalR3 antagonist | HEK293-CNG parental cells, cAMP membrane potential fluorescence; normalised: DMSO wells 0%, forskolin wells 100% | activation, % at 3 µM | actives 10% (n = 1,600); in the data active = activation above about 1.3%
* marks the source's active call; other numbers are inactive results; u = inconclusive; x = not tested or not shown; [ ] = remark or other dose. Shown are actives, neighbours in structure and some others; about 2.1% of the full set was active somewhere.

SMILES | COUP-TFII inh | Gli-Sufu block | aDG glyco up | HIV Env fusion | GalR3 antagonist | GalR3 antag conf | CNG parental
CCCCNC(=O)N(CC)c1c(N)n(Cc2ccccc2)c(=O)[nH]c1=O | -4 | 2 | 0 | 7 | 13* | 3 | 0
CCN1C(=O)[C@H]2[C@@H](c3ccc(C)cc3)N3C(=O)N(c4cccc(Br)c4)C(=O)[C@@]3(C)[C@H]2C1=O | -7 | 5 | 0 | 28 | -9 | x | x
O=C(N[C@@H]1CC[C@@H](CC(=O)N2CCC(Cc3ccccc3)CC2)O[C@H]1CO)c1cnccn1 | x | x | x | -2[16.7 µM] | x | x | x
Cc1cnc(C=O)c2cccc([N+](=O)[O-])c12 | -3 | x | 0 | -1 | 34* | 14* | 0
C[C@@H]1CN([C@H](C)CO)C(=O)c2cccc(NC(=O)c3ccncc3)c2O[C@@H]1CN(C)CC1CCCCC1 | x | x | x | -44[16.7 µM] | x | x | x
CCC(=O)Nc1ccc2c(c1)OC[C@H](C)N(C(=O)C1CC1)C[C@H](C)[C@H](OC)CN(C)C2=O | x | x | x | -12[16.7 µM] | x | x | x
O=c1cc(-c2ccccc2)[nH]c2ccc(F)cc12 | -86 | 7 | 0 | -5 | 20* | 5 | 1
CC(C)NCC(O)c1cc(O)cc(O)c1 (configuration not stated) | 3 | 14 | 0 | 8 | 78* | 22* | 6.4*
COc1cc(NC(=O)c2cc(-c3ccc4c(c3)OCO4)on2)cc(OC)c1OC | -6 | 12 | 0 | 1 | 1 | x | x
COc1ccc(C#Cc2ccc3c(c2)[C@]2(C(=O)N3)[C@H](C(=O)N3CCN(c4ncccn4)CC3)[C@H]3C(=O)O[C@H](c4ccccc4)[C@H](c4ccccc4)N3[C@@H]2c2ccc(O)cc2)cc1 | x | x | x | -20[16.7 µM] | x | x | x
CO[C@@H]1CC[C@@H]2CCN(C)C(=O)[C@@H](C)N(C)C(=O)c3cccc(C#N)c3OC[C@@H]1O2 | x | x | x | -12[16.7 µM] | x | x | x
COC(=O)C1=C(C)NC2=C(C(=O)CCC2)C1c1cn(Cc2ccc(Cl)cc2Cl)nc1-c1ccccc1 (configuration not stated) | 9 | 6 | 0 | 110* | 37* | 50* | 0
O=C(O)Cc1csc(-c2ccccc2)n1 | -23 | -28 | -1 | -14 | 2 | x | x
C[C@@H]1CN([C@@H](C)CO)C(=O)c2cc(NC(=O)CCCN(C)C)ccc2O[C@@H](C)CCCCO[C@@H]1CN(C)S(=O)(=O)c1ccccc1 | x | x | x | 0[16.7 µM] | x | x | x
Cc1cc(=O)[nH]c2ccc(S(=O)(=O)NC3CCCCC3)cc12 | -42 | -17 | 0 | 27 | 13* | 38* | 0
O=C(NCC1COc2ccccc2O1)c1ccc(F)c(S(=O)(=O)N2CCOCC2)c1 (configuration not stated) | 7 | -7 | 0 | 4 | -4 | x | x
Cc1ccc(S(=O)(=O)NCc2csc(C)n2)cc1 | 1 | -14 | 0 | -7 | -1 | x | x
COc1ccccc1CNc1nc(NCc2cccs2)nc2ccsc12 | 18 | x | 2 | 42 | -9 | x | x
O=C(O)/C=C/C(=O)c1ccc2c(c1)CCc1ccccc1-2 | -11 | -66 | 2 | -163 | 25* | 16* | 1
COC(=O)CNC(=O)CN1c2cccc3cccc(c23)S1(=O)=O | -12 | 6 | 0 | x | 13* | 0 | 0
Cc1cc(C)c2nc(N3C(=O)C(O)=C(C(=O)c4ccco4)C3c3ccc(O)cc3)sc2c1 (configuration not stated) | -10 | 7 | 0 | x | 45* | 12 | 1
O=C(C[C@@H]1C[C@H]2c3cc(NS(=O)(=O)c4ccc(F)cc4)ccc3O[C@H]2[C@@H](CO)O1)NCc1ccccc1 | x | x | x | 21[16.7 µM] | x | x | x
COc1ccc(C(=O)Nc2ccc3c(c2)C(=O)N(C)C[C@H](OC)[C@H](C)CN(C)[C@@H](C)CO3)cc1 | x | x | x | -7[16.7 µM] | x | x | x
COc1ccc(C2=NS(=O)(=O)N(C)C(C(=O)N(C)Cc3ccccc3)=C2)cc1OC | 2 | 0 | 0 | -1 | 15* | 22* | -1
CC(O)CN(CC(C)O)c1ccc2c(c1)Cc1cc([N+](=O)[O-])ccc1-2 (configuration not stated) | -11 | -18 | 0 | -6 | 13* | 27* | 1.4*
SMILES | COUP-TFII inh | Gli-Sufu block | aDG glyco up | HIV Env fusion | GalR3 antagonist | GalR3 antag conf | CNG parental
NC(=O)c1cc([N+](=O)[O-])ccc1NCc1ccc(F)cc1 | -1 | -7 | 0 | -29 | -5 | x | x
CCN(CC)S(=O)(=O)c1ccc(C(=O)NCCN(C)C)cc1 | 6 | 1 | 0 | 2 | 20* | 4 | 0
C1CSC2(N1)C1CC3CC(C1)CC2C3 (configuration not stated) | -7 | -1 | 0 | x | 3 | x | x
CN1CC(=O)N(CC(=O)Nc2ccc3c(c2)CCC3)C1=O | -18 | x | 0 | 15 | 24* | 4 | 0
CCOc1ccc(NC(=O)CCn2ccnc2)cc1 | 10 | 3 | 0 | -10 | -10 | x | x
C[C@H](CO)N1C[C@H](C)[C@H](CN(C)S(=O)(=O)c2ccccc2)Oc2ncc(-c3cccc(F)c3)cc2C1=O | x | x | x | 26[16.7 µM] | x | x | x
COc1ccc(C(=O)O)cc1S(=O)(=O)Nc1cc(C(F)(F)F)ccc1N1CCCCC1 | 1 | x | 0 | -7 | -3 | x | x
CC(C)(C)NC(=O)COC(=O)c1snc(C(=O)NC2CCCCC2)c1N | 67* | -4 | 1 | 101* | 101* | 123* | -1
CCNC(=O)C[C@@H]1CC[C@H]2[C@@H](COc3ccc(NC(=O)Nc4cccc(F)c4)cc3C(=O)N2C)O1 | x | x | x | 32[16.7 µM] | x | x | x
CNC[C@@H]1OCCCC[C@H](C)Oc2ccc(NC(=O)Nc3ccc(F)cc3)cc2C(=O)N([C@@H](C)CO)C[C@H]1C | x | x | x | 19[16.7 µM] | x | x | x
O=C(Nc1ccccc1Cl)N1CCCN(c2nc(-c3ccccc3)ns2)CC1 | 9 | 19 | 0 | 39 | -5 | x | x
CC(=O)Nc1cccc(NC=C(C#N)C#N)c1 | -7 | -8 | 0 | 27 | 15* | -5 | 0
Cc1ccc(S(=O)(=O)NCC[C@H]2CC[C@@H](NC(=O)Nc3cccc(F)c3)[C@@H](CO)O2)cc1 | x | x | x | 5[16.7 µM] | x | x | x
COc1ccccc1NC(=O)Cc1nc(CCl)cs1 | 4 | 0 | 0 | -15 | 14* | 12 | 0
C=C(C)[C@@H]1CC=C(CN2CCC(N3CCC(C(=O)N4CCCC4)CC3)CC2)CC1 | 33 | -1 | 1 | 13 | 20* | 3 | 4.4*
Cc1cc2ccccn2c1C(=O)Nc1cccc(Cl)c1 | -31 | -2 | 0 | -4 | 13* | 11 | 0
Cc1ccccc1S(=O)(=O)/N=C(/c1ccccc1)N1CCOCC1 | 17 | -4 | 0 | -1 | 14* | 7 | 0
CN1CCN(C(=O)C[C@@H]2CC[C@H](NC(=O)Nc3ccccc3F)[C@H](CO)O2)CC1 | x | x | x | 16[16.7 µM] | x | x | x
O=C1OCc2ccc(NC(=O)c3sccc3Cl)cc21 | -7 | -8 | 0 | 4 | 15* | 7 | 0
